Experimental findings from ChEMBL document CHEMBL2218924, “A broad activity screen in support of a chemogenomic map for kinase signalling research and drug discovery” (Biochem J, 2013) are described below.

In assay [1] the target is T1, Serine/threonine-protein kinase BRSK1 (Homo sapiens) (UniProt Q8TDC3).
T1 sequence (whole entry): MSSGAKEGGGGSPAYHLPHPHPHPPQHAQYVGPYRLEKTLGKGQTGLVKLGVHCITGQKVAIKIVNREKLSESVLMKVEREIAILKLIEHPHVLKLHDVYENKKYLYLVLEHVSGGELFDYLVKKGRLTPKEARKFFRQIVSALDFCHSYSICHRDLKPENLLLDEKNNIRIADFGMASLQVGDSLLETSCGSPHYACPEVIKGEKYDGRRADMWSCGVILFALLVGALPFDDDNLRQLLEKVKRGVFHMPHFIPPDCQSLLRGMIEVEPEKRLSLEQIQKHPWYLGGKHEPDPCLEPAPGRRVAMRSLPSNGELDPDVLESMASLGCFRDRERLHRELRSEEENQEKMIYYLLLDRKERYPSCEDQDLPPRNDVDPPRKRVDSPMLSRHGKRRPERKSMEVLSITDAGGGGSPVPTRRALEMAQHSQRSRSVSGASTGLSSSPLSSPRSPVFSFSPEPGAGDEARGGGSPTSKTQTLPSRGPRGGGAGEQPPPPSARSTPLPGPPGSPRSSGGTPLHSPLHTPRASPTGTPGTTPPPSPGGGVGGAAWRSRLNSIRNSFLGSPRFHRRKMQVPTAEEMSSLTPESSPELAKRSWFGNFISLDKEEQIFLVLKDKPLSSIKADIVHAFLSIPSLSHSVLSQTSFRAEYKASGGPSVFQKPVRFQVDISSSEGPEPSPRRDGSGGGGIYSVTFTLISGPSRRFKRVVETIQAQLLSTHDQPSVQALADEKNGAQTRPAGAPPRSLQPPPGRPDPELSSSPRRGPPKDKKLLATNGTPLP
The settings on record: at 1 µM.

The target of assay [2] is T1, Serine/threonine-protein kinase BRSK1 (Homo sapiens). The note with it: at 10 µM.
Assay [3] concerns the target T2, Serine/threonine-protein kinase BRSK2 (Homo sapiens) (UniProt Q8IWQ3).
T2 sequence (whole entry): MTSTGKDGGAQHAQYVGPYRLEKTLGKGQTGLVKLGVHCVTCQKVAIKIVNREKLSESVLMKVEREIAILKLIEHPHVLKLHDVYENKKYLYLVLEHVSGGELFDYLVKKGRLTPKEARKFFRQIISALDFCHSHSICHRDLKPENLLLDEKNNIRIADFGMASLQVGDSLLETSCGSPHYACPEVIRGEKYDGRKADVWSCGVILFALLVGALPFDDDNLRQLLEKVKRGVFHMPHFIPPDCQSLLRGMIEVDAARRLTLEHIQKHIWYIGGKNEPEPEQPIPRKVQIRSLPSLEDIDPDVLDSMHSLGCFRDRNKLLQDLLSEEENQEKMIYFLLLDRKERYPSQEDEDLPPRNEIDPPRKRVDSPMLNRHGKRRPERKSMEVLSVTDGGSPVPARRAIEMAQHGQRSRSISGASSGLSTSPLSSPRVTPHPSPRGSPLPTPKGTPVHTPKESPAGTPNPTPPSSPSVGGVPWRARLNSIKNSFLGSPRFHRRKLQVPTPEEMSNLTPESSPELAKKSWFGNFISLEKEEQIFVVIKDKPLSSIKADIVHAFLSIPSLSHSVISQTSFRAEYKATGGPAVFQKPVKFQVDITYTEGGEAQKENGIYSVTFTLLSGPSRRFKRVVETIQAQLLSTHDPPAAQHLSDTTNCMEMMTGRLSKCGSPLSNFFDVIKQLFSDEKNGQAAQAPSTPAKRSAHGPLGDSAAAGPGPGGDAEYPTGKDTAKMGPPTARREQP
The settings on record: at 1 µM.

The target in assay [4] is T2, Serine/threonine-protein kinase BRSK2 (Homo sapiens). The note with it: at 10 µM.
Assay [5] concerns the target T3, Cyclin-dependent kinase 1/cyclin B1 (Homo sapiens) (UniProt P06493+P14635). The settings on record: at 1 µM.
Assay [6] deals with T3, Cyclin-dependent kinase 1/cyclin B1 (Homo sapiens). The settings on record: at 10 µM.
Assay [7] deals with T4, Cyclin-dependent kinase 2/cyclin A (Homo sapiens) (UniProt P24941+P20248+P78396). The settings on record: at 1 µM.
Assay [8] deals with T4, Cyclin-dependent kinase 2/cyclin A (Homo sapiens). The note with it: at 10 µM.
In assay [9] the target is T5, Cyclin-dependent kinase 2/cyclin E (Homo sapiens) (UniProt P24864+P24941+O96020). The settings on record: at 1 µM.
The target of assay [10] is T5, Cyclin-dependent kinase 2/cyclin E (Homo sapiens). The note with it: at 10 µM.

A word on the residual activity: it is the signal under treatment as a percentage of the control signal.

T3 sequence (P06493 whole entry, looked up): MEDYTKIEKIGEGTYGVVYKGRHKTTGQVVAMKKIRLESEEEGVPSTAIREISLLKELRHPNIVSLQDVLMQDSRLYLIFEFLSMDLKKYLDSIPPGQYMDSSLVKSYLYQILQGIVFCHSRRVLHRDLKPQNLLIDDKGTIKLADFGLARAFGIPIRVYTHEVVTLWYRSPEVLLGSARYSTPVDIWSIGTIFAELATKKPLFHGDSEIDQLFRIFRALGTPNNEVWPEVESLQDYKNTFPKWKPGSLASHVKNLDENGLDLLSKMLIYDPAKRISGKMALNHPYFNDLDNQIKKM
T3 sequence (P14635 whole entry, looked up): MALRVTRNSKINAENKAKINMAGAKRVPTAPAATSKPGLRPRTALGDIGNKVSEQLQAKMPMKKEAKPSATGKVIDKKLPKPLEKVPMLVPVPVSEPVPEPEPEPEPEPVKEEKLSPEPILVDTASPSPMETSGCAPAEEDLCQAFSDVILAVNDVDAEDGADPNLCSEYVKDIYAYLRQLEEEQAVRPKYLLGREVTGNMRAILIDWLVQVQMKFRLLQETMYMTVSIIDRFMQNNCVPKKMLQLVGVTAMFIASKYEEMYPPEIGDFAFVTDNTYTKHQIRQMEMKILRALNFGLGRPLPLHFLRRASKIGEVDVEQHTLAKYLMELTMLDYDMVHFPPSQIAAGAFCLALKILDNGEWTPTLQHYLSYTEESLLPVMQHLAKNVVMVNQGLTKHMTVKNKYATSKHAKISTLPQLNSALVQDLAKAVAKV

As for `CC(C)n1cnc2c(NCc3ccccc3)nc(NCCCO)nc21`, the residual activity was found to be 105% in [1]; 100% in assay [2]; 110% in [3]; 99% in [4]; 90% in assay [5]; 55% in assay [6]. Also, the residual activity is 58% in assay [7], 11% in assay [8], 39% in assay [9] and 8% in assay [10].

As to `COc1ccc(S(=O)(=O)N(CCO)c2ccccc2CN(C)C/C=C/c2ccc(Cl)cc2)cc1`, the residual activity in assay [1] stood at 81%; in assay [2], 63%; in [3], 114%; in assay [4], 88%; in assay [5] it was 117%; in [6] it was 90%. Also, the residual activity in [7] was 76%; in [8], 64%; in assay [9] it was 106%; in assay [10], 95%.

Consider `O=C1NC(=O)/C(=C/c2ccc3c(c2)OC(F)(F)O3)S1`, for which the residual activity in assay [1] was 86%; in assay [2] it was 71%; in assay [3] it was 76%; in assay [4], 62%; in assay [5], 101%; in [6], 104%. For the same compound, the residual activity was 140% in assay [7], 96% in assay [8], 102% in assay [9] and 113% in [10].

Turning to `CO[C@H]1[C@@H](OC)C[C@H](C)[C@@H](OC)C2=CC(=O)C=C(NC(=O)/C(C)=C/C=C/[C@H](OC)[C@@H](OC(N)=O)/C(C)=C/[C@@H]1C)C2=O`, the residual activity in assay [1] is 76%; in assay [2] it was 75%; in assay [3], 92%; in assay [4] it was 106%; in assay [5], 111%; in [6], 110%. For the same compound, the residual activity in assay [7] was determined as 138%; in assay [8], 83%; in assay [9] it was 104%; in assay [10] it was 91%.

Consider `CCOc1cc2ncnc(Nc3cccc(Br)c3)c2cc1OCC`, for which the residual activity in assay [1] was 12%; in assay [2] it was 15%; in assay [3], 95%; in assay [4], 60%; in assay [5], 93%; in assay [6] it was 89%. The residual activity in [7] stood at 136%; in [8] it was 89%; in assay [9], 92%; in assay [10], 79%.

Take `O=C1NC(=O)c2c1c1c3ccccc3[nH]c1c1[nH]c3cc(Br)ccc3c21`: the residual activity came to 82% in assay [1]; 55% in assay [2]; 69% in assay [3]; 32% in assay [4]; 92% in assay [5]; 74% in [6]. The residual activity came out at 84% in assay [7], 82% in assay [8], 63% in [9] and 67% in assay [10].

For `CCC(=O)Nc1ccc2ncnc(Nc3cccc(Br)c3)c2c1`, the residual activity in assay [1] turned out to be 55%; in assay [2], 17%; in [3], 97%; in assay [4], 63%; in [5], 114%; in assay [6], 107%. Besides, the residual activity in [7] worked out at 135%; in [8], 101%; in assay [9], 106%; in assay [10] it was 104%.

In the case of `Cc1cc(Nc2nc(-c3ccccc3)nc3ccccc23)n[nH]1`, the residual activity in assay [1] came out at 57%; in assay [2], 12%; in assay [3] it was 59%; in [4], 7%; in [5] it was 97%; in assay [6], 68%. Also, the residual activity worked out at 67% in assay [7], 25% in assay [8], 70% in assay [9] and 15% in assay [10].

In the case of `Cn1nc2c3c(cccc31)C(=O)c1ccccc1-2`, the residual activity was determined as 83% in assay [1]; 68% in assay [2]; 101% in assay [3]; 61% in assay [4]; 101% in assay [5]; 86% in assay [6]. Besides, the residual activity turned out to be 80% in [7], 84% in [8], 87% in [9] and 82% in assay [10].

`O=c1cc(-c2cccc3c2Sc2ccccc2S3)oc(N2CCOCC2)c1`: the residual activity in assay [1] worked out at 102%; in [2] it was 96%; in [3], 107%; in assay [4] it was 96%; in assay [5] it was 101%; in assay [6], 77%. The residual activity in assay [7] turned out to be 96%; in [8], 78%; in [9] it was 101%; in assay [10] it was 87%.

For the compound `O=C1Nc2ccccc2/C1=C1/Nc2ccccc2/C1=N\OCCC(O)CO` (stereo not given), the residual activity in assay [1] was determined as 26%; in assay [2], 39%; in assay [3] it was 33%; in [4], 4%; in assay [5] it was 25%; in assay [6], 6%. Besides, the residual activity was 12% in [7], 11% in [8], 9% in [9] and 4% in assay [10].

For `CC(=O)O/N=C1\C(=C2\C(=O)Nc3cc(Br)ccc32)Nc2ccccc21`, the residual activity in [1] came out at 48%; in [2], 24%; in assay [3], 52%; in assay [4], 21%; in assay [5], 90%; in assay [6] it was 34%. For the same compound, the residual activity in assay [7] turned out to be 60%; in assay [8], 24%; in assay [9], 42%; in assay [10], 9%.

In the case of `Nc1nc(Nc2ccc(S(N)(=O)=O)cc2)nn1C(=S)Nc1c(F)cccc1F`, the residual activity in [1] is 0%; in assay [2], 0%; in [3] it was 0%; in assay [4], 1%; in assay [5], 0%; in [6], -1%. Besides, the residual activity in assay [7] was -2%; in assay [8] it was -1%; in assay [9], -1%; in assay [10] it was -2%.

For `COc1cc2ncnc(Nc3ccc(Oc4ccccc4)cc3)c2cc1OC`, the residual activity in assay [1] stood at 55%; in [2], 60%; in [3] it was 89%; in [4], 102%; in assay [5], 99%; in assay [6], 102%. Besides, the residual activity in assay [7] amounted to 130%; in [8], 101%; in assay [9], 106%; in assay [10], 106%.

As to `Nc1cccc(-c2cc3c(Oc4cccc(O)c4)ncnc3[nH]2)c1`, the residual activity was found to be 45% in assay [1]; 8% in assay [2]; 75% in assay [3]; 20% in [4]; 81% in assay [5]; 33% in assay [6]. The residual activity in [7] stood at 74%; in assay [8] it was 27%; in [9] it was 91%; in [10], 41%.

Turning to `CO[C@@H]1[C@H](N(C)C(=O)c2ccccc2)C[C@H]2O[C@]1(C)n1c3ccccc3c3c4c(c5c6ccccc6n2c5c31)C(=O)NC4`, the residual activity in assay [1] came to 3%; in assay [2] it was 3%; in [3], 4%; in assay [4], 3%; in assay [5] it was 82%; in [6], 80%. Further, the residual activity in assay [7] is 80%; in [8], 39%; in assay [9] it was 70%; in assay [10], 60%.
